Data reported in PubChem BioAssay.

biological target: Tumor necrosis factor receptor superfamily member 10B (Homo sapiens) (UniProt O14763); assay: viability loss of caspase-8 NB7 cells with TRAIL – with/without TRAIL, luminescence panel, confirmation (AID 651596); details: NB7 neuroblastoma + caspase-8, TRAIL sensitization, NB7 Caspase-8, with TRAIL, mean of runs, at 10 µM, stronger effect = higher value
Sequence (O14763 whole entry, looked up): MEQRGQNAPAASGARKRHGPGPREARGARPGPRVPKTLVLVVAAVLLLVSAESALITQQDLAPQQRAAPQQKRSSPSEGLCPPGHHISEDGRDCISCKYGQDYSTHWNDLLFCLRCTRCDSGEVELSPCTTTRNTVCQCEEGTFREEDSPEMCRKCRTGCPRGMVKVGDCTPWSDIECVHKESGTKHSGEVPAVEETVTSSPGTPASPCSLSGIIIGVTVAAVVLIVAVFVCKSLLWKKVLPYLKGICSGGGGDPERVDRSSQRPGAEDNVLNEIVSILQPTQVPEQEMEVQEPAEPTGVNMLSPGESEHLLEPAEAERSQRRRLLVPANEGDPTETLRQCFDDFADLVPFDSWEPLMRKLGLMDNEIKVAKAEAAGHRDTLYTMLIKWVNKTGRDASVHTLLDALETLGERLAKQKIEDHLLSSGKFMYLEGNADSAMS

| SMILES | activity [%] |
| --- | --- |
| CCCCCCCCCCCCCCCC[n+]1ccc(C(N)=O)cc1 | 92.1 |
| Cc1ccc2nc(NC(=O)c3ccc(-c4nc5ccccc5s4)s3)sc2c1 | 56.8 |
| Cc1ccc(S(=O)(=O)n2ccc3c(OCCOCCNCc4ccc(F)cc4)cccc32)cc1 | 15.8 |
| Cc1[nH]cnc1C(=O)N/N=C/c1c(Cl)cccc1Cl | 58.7 |
| Nc1c(N(CCC2=CCCCC2)C(=O)COc2ccc(F)cc2Cl)c(=O)[nH]c(=O)n1Cc1ccccc1 | 88.3 |
| C#CC(=O)N(c1ccc(OC)cc1OC)C(C(=O)NC1CCCC1)c1cccs1 (centres undefined) | 99 |
| C#CCSc1nnc(-c2ccc(C)cc2)o1 | 97.6 |
| Cc1ccc(CN=c2c([N+](=O)[O-])nn(-c3cccc(C)c3)n2O)cc1 | 16.2 |
| COc1ccc2[nH]c3c(NCCC4=CCCCC4)ncnc3c2c1 | 35.8 |
| Cc1ccc2nc(-c3ccc(NC(=O)COC(=O)c4cncc(Br)c4)cc3)sc2c1 | 60.7 |
| COc1ccccc1-c1nnc(-c2ccc(C)cc2)o1 | 46.6 |
| N/C(CCS(=O)(=O)c1ccc(Cl)cc1)=N\OC(=O)c1ccccc1C(F)(F)F | 94.2 |
| C/C(=N\NC(=O)COc1ccc(C(C)(C)C)cc1)c1ccc(-n2ccnc2)cc1 | 63.5 |
| CC(=O)Nc1cccc(-c2csc(Nc3ccc(C)cn3)n2)c1 | 49.5 |
| CCc1ccc(C(=O)Cn2ccsc2=N)cc1 | 66.5 |
| CN(C)c1ccc(Sc2ccc3nc(N)nc(N)c3c2)cc1 | 62.9 |
| CCOC(=O)C1=CCN(S(=O)(=O)c2ccccc2C)C1c1ccc(Cl)cc1 (centres undefined) | 10.1 |
| Cc1ccc(C(C)C)c(OCC(=O)Nc2ccc3c(c2)nc(CCN2CCCCC2)n3C)c1 | 7.92 |
| CCCCc1ccc(NC(=O)c2ccc(N(C)S(C)(=O)=O)cc2)cc1 | 25.8 |
| COc1ccc(S(=O)(=O)N2CCN(c3ccc4nnc(-c5ccccc5)n4n3)CC2)cc1 | 58 |

| SMILES | activity [%] |
| --- | --- |
| Cc1cccc(-n2ncc3c(N4CCC(C)CC4)ncnc32)c1 | 44.7 |
| COc1cccc(NC(=O)c2cc3ccccc3o/c2=N\O)c1 | 65 |
| Cc1nc2c(-c3ccccc3)cnn2c(N)c1-c1ccccc1 | 92.6 |
| COc1ccc2cc(CNCCOCCOCCNCc3ccc4cc(OC)ccc4c3)ccc2c1 | -7.05 |
| COc1ccc2nc(-c3ccccc3)[nH]c2c1 | 57.3 |
| Cc1ccc(C(=O)Nc2ccc3ncccc3c2)cc1 | 93.4 |
| COc1ccc(C(=O)NC(=O)Nc2cc(C)ccn2)cc1 | 95.3 |
| C/C(=N\Nc1nc2ccccc2[nH]1)c1ccc(N2CCOCC2)cc1 | 80.9 |
| COc1ccc(/C=C(\C#N)c2nc3ccccc3[nH]2)cc1O | 56.5 |
| OCC1OC(n2ccc3c2ncn2ncnc32)C(O)C1O (centres undefined) | 93.8 |
| CC(C)(C)c1ccc(NC(=O)c2ccsc2)cc1 | 73.7 |
| Cc1c(P(=S)(c2ccccc2)c2ccccc2)[n+]2ccccc2n1C/C=C/c1ccccc1 | 83.3 |
| Cn1cnc([N+](=O)[O-])c1Sc1nc(N)nc2c1ncn2C1OC(CO)C(O)C1O (centres undefined) | 66.8 |
| O=c1[nH]c(/C=C/c2ccccc2Cl)nc2ccccc12 | 75.5 |
| O=C(Nc1ccc2c(c1)CCC2)c1ccccc1F | 30.3 |
| CC(=O)CSc1nc2cc3c(cc2cc1C#N)OCCO3 | 49.6 |
| COc1ccc(CSc2nc3ccccc3[nH]2)cc1 | 70.8 |
| Nc1ccccc1C(=O)NN=Cc1cccnc1 | 63.5 |
| Nc1nc(=S)c2ncn(C3OC(CO)C(O)C3O)c2[nH]1 (centres undefined) | 9.65 |
